Source: PubChem BioAssay
VACV mCherry inh: qHTS for Stage-Specific Inhibitors of Vaccinia Orthopoxvirus: mCherry Reporter Primary qHTS; Vaccinia virus mCherry reporter infection, fluorescence; Potency, µM (doses to about 36.5 µM), actives largely listed as inhibitors; actives 0.63% (n = 310,000); AID 720579, 2013; calls by dose curve; tested in A549 cells; also: nearly all actives have a fitted effect of over 35% in size
HCMV inh: qHTS Assay for inhibitors of the human cytomegalovirus (HCMV); HFF cells, HCMV-luciferase reporter, 72 h; stronger effect = lower value; activity change, negative = inhibition, % at 57.5 µM; actives 4.5% (n = 410,000); AID 1259415, 2018; in the data active = activity change below about -60%; inconclusive = no clear call, values can overlap the other calls; inactive = above about -39%
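Cell-based, HFFs, 1000 cells/well, 16 h 37C; cpds in DMSO + HCMV-luc, MOI 1 PFU/cell; 72 h 37C; OneGlo luminescence after 5 min RT; norm. to buffer vs Salinomycin 10uM.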
HCV inh: qHTS Assay for Inhibitors of Hepatitis C Virus (HCV); Potency, µM (titrated, usually from 41.8 µM), hits mostly inhibitors; actives 3.4% (n = 340,000); Huh7.5.1 HCVcc-Cre infection, luciferase reporter, 44 h; AID 651820, 2012
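Infectious HCV cell culture screen: compound-treated cells (1,000/well, pre-plated 4 h) are infected with HCVcc-Cre at roughly 0.5 moi and grown 44 h. Infection is quantified by luciferase signal after 15 min substrate incubation at room temperature.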
FMDV antiviral: High Throughput Screening for Foot and Mouth Disease Virus Antivirals; FMDV antiviral cell-based qHTS; Potency, µM (doses to about 57.9 µM), most hits filed as inhibitors; actives 1.2% (n = 410,000); calls by dose curve; tested in HEK293T cells; also: read-out not given here; nearly all actives have a fitted effect of over 45% in size
VACV Venus inh: qHTS for Stage-Specific Inhibitors of Vaccinia Orthopoxvirus: Venus Reporter Primary qHTS; Potency, µM (highest dose often 36.5 µM), most hits filed as inhibitors; actives 0.46% (n = 330,000); Vaccinia virus Venus reporter expression, fluorescence; AID 720580, 2013; calls by dose curve; tested in A549 cells; also: nearly all actives have a fitted effect of over 30% in size
Sm TGR block: qHTS Assay for the Inhibitors of Schistosoma Mansoni Peroxiredoxins | actives 3% (n = 360,000) | purified TGR, DTNB reduction, TNB absorbance 405 nm | AID 485364, 2010 | Potency, µM (doses to about 114 µM), actives largely listed as inhibitors | Schistosoma mansoni thioredoxin glutathione reductase (TGR), Q962Y6; also: nearly all actives have a fitted effect of over 60% in size
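Kinetic colorimetric format: TGR-catalysed, NADPH-driven DTNB reduction monitored via TNB absorbance. Enzyme dispensed at 20 nM; compound exposure 15 min at room temperature before reaction start.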
Hits are given with their value; 0 = inactive; ? = inconclusive; - = not tested or not shown; + = active, no number; ! = not confirmed by another sample; [ ] = dose if it differs, or a comment. An excerpt weighted towards active compounds, which were near 9.3% of everything screened. Unless noted, calls follow the shape of the dose curve; as a rule, active = well fitted curve in the direction sought with a large enough effect; inconclusive = small, poorly fitted or top-dose-only effect, or another doubt; inactive = no such curve, though single readings can be large; an effect the other way counts as inactive or inconclusive.

SMILES	VACV mCherry inh	HCMV inh	HCV inh	FMDV antiviral	VACV Venus inh	Sm TGR block
Cc1ccc(NC(=O)c2nc[nH]c2C(=O)NCCCCCNC(=O)OC(C)(C)C)cc1	0	-64	?	?	?	0
Cc1ccc(S(=O)(=O)Nc2ccccc2F)cc1C(=O)NNC(=O)c1ccccc1O	?	-87	?	0	0	0
CC1Cc2cccc3ccc(=O)n(c23)C1 (configuration not stated)	0	0	0	0	0	-
Cc1ccc(NC(=O)CCS(=O)(=O)c2cc3c4c(c2)CCN4C(=O)CC3)c(C)c1	0	0	-	0	0	0
N#C/C(=N\Nc1ccc(Cl)cc1)C(=O)c1ccsc1	?	-63.9	?	0	?	0
O=C(c1cc(COc2ccc(F)cc2Cl)on1)N1CCC(OCc2cccnc2)CC1	0	-67.9	0	0	0	0
COc1ccc(NC(=S)Nc2cccc(C)n2)cc1	0	?	?	0	0	0
CCOC(=O)Cn1cc(-c2ccccc2)nn1	0	0	0	0	0	0[11.4 µM]
CC[n+]1c(/C=C2/C=C(C)CC(C)C2)sc2ccccc21 (configuration not stated)	-	0	3.5µM	?	-	40µM
CCc1nc(-c2cc3ccc(C)cc3[nH]c2=O)no1	-	-71	0	0	-	0
CCCCC[C@@H](/C=C/C1C(=O)C=C[C@H]1C/C=C\CCCC(=O)O)OC(C)=O (some centres not stated)	?	0	0[8.37 µM]	35µM	0	-
CC(C)(C)c1nc(SCC(=O)NNC(=O)c2ccccc2)c2ccccc2n1	?	-63	?	0	0	0
CC(NC(=O)c1ccc2c(c1)CCN2S(=O)(=O)c1ccccc1)c1ccccc1 (configuration not stated)	0	0	-	0	0	0
O=C(C[C@H]1C[C@H](C(=O)N2CCOCC2)[C@@]2(CCC3CCCC3)c3[nH]c4cc(-c5ccco5)ccc4c3CCN2C1=O)NCCCn1ccnc1	0	-90	0	0	10µM	-
N#C/C(=N\Nc1ccccc1)C(N)=S	0	0	0	0	0	0
O=C1CCNc2ccc(-c3ccccc3)cc21	0	0	?	0	0	0
N#Cc1c(NC(=O)CSc2nnnn2C2CCCCC2)sc2c1CCCC2	0	0	0	0	0	0
CCN(CC(=O)NC(C)(C)C)C(=O)CCl	?	?	?	?	?	50µM
CCOc1ccccc1C(=O)N1c2ccccc2Sc2ccccc21	-	0	11µM	0	0	0
Cc1sc2nc(CSc3ncn[nH]3)[nH]c(=O)c2c1C	0	0	0	0	0	0
Cc1ccc(S(=O)(=O)NC(=O)c2ccc(F)cc2)c(C)c1	-	0	0	0	-	0
CCOC(=O)NC1c2ccccc2Oc2ccccc21	0	0	0	0	0	0
FC(F)(F)c1cc(CCN2CCNC[C@@H]2Cc2ccccc2)cc(C(F)(F)F)c1	12.6µM	-64.2	0	0	11.2µM	-
COc1cc(/C=C/C(=O)OCC(=O)NCc2ccco2)ccc1O	0	0	?	0	0	28µM
CC1CCN(c2ccc(C(=O)OCC(=O)NCCN3C(=O)CSC3=O)cc2[N+](=O)[O-])CC1	0	-78	0	?	0	0
SMILES	VACV mCherry inh	HCMV inh	HCV inh	FMDV antiviral	VACV Venus inh	Sm TGR block
CCc1cc(=O)[nH]c(SCCCF)n1	0	0	0	0	0	0
O=C(O)C1Nc2c(cccc2C(F)(F)F)C2C=CCC12 (configuration not stated)	-	-	-	-	-	1.4µM
Cc1nn(CC(=O)N(C)C2CCS(=O)(=O)C2)c(C)c1[N+](=O)[O-] (configuration not stated)	0	0	0	0	0	0
COC(=O)c1nn(Cc2ccccc2)c(=O)c2ccccc12	0	0	0	0	0	0
COc1ccc(C(=O)NNC(=O)CSc2nc(C(C)C)nc3ccccc23)cc1	0	-65	0	0	0	0
CCC1CN2CCc3cc(OC)c(OC)cc3C2CC1CC1NCCc2c1[nH]c1ccc(O)cc21 (configuration not stated)	?	-99	?	?	5.6µM	-
CCn1c(SCC(=O)N2c3ccccc3CCc3ccccc32)nc2c1c(=O)n(C)c(=O)n2C	-	0	0	0	-	-
O=C(CSC1=Nc2ccccc2C2=NC(CC(=O)N3CCN(c4ccccc4)CC3)C(=O)N12)NCC1CCCO1 (configuration not stated)	-	0	?	0	-	0
CC1CCN(CCCOc2ccc(Br)cc2Cl)CC1	0	0	0	0	0	0
N/C(=N\OC(=O)COc1ccc(Br)cc1)c1cccc([N+](=O)[O-])c1	0	0	0	0	0	0
Cc1ccc(S(=O)(=O)N2C[C@H]3C(=O)C[C@@H](c4ccccc4)N(S(C)(=O)=O)[C@H]3C[C@H]2c2ccccc2)cc1	0	-95	-	0	0	-
COc1cccc(C2=NOC(C(=O)Nc3cc(C)on3)C2)c1 (configuration not stated)	0	-101.8	0	0	0	0
CN(Cc1cnc2nc(N)nc(N)c2n1)c1ccc(C(=O)NC(CCC(=O)O)C(=O)O)cc1 (configuration not stated)	11µM	-97	?	0	?	-
Cc1cc(NC(=O)Nc2nnc(N3CCCCCC3)s2)ccc1Br	0	0	-	0	0	0
Cc1ccsc1/C=N/Nc1cccc(C(=O)O)c1	0	0	0	4.5µM	0	0
[Hg+][c]1ccccc1	2µM	-	-	-	2µM	-
CCOc1ccc(Oc2c(/C=N/NC(N)=O)c(C)nn2-c2ccccc2)cc1	0	0	0	0	0	0
O=C(CCC(=O)c1ccccc1)NCCc1c[nH]c2ccccc12	0	0	0	0	0	0
COc1ccc(NC(=O)c2ccc(NC(=O)N3CCSc4ncccc43)cc2)cc1	0	0	-	?	0	0
Cc1ccc(S(=O)(=O)N2CCN(c3ccnc4cc(Cl)ccc34)CC2)cc1C	0	?	0	?	0	0
O=C(O)c1cnc(-c2ccccc2)nc1Oc1ccccc1	0	0	3.5µM	0	0	0
Cc1ccc(OCC(=O)Nc2cccc(C(=O)OCc3cc(=O)n4nc(C)sc4n3)c2)cc1	0[7.34 µM]	0	-	13µM	0[7.34 µM]	0
CCOC(=O)C1=C(C)OC(N)=C(C#N)C1c1ccoc1 (configuration not stated)	-	0	0	0	-	32µM
Cc1sc2ncnc(N3CCC(C(=O)NNC(=O)COc4ccccc4Cl)CC3)c2c1C	?	0	?	35µM	0	0
